Screening results as filed in PubChem BioAssay.
Pf Dd2 inh: inhibitors of Plasmodium falciparum Dd2 growth. 120,000 compounds, 4.3% hits. Potency, µM (highest dose often 28.9 µM), without a hit: at the highest dose activity, negative = inhibition, most hits filed as inhibitors. P. falciparum Dd2 growth, SYBR Green, 72 h. AID 1347417; active = well fitted inhibition curve with a large enough effect;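 also: plate controls were DMSO vehicle for no effect and reference drug for full effect; nearly all actives have a fitted effect of over 65% in size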
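Readout: SYBR Green fluorescence, 485 nm excitation, 535 nm emission, after ~16 h lysis at 37C. Before that, Dd2-infected red cells (2.5% hematocrit) grew 72 h with compound, 29 uM top final concentration.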
* marks the source's active call; other numbers are inactive results; [ ] = another dose, or the depositor's remark. The full list was thinned out, with hits kept by preference. Potency is read from the fitted curve at half-maximal effect.

COc1ccc(Cl)cc1-n1nc(C2CC2)nc1C(C)Cn1cncn1 (stereo not given) was read as Pf Dd2 inh -14%.
Screening COc1ccc(C2Cn3nnc(C(=O)NC4CCCCCCC4)c3CO2)cc1 (stereo not given) returned Pf Dd2 inh 8.9µM*.
`Cc1ccccc1-c1nc2cnccn2c1NCCC(=O)NC1CCCCC1` gave Pf Dd2 inh inactive.
Screening COc1ccc(Cn2ccc3nc(C)c(C(=O)Nc4ccc(F)cc4)cc3c2=O)cc1 returned Pf Dd2 inh 6%.
For O=C(COc1ccccc1)Nc1ccc2nc(SCC(=O)N3CCOCC3)sc2c1 the results were Pf Dd2 inh inactive.
Screening Cc1cccc(C)c1-c1cc(C(=O)NC2CC2)c2cnn(C)c2n1 returned Pf Dd2 inh 1%.
Cc1ccc(CN2C(=O)NC3(CCCN(C(=O)c4ccc5c(c4)OCO5)C3)C2=O)cc1 (stereo not given) was read as Pf Dd2 inh 16%.
For Cc1cc(C)c(Cn2c3ccccc3c3cnn(CC(=O)NC4CCCCCC4)c(=O)c32)c(C)c1 the results were Pf Dd2 inh 9%.
`O=C(Nc1nc2n(n1)C(c1ccc(F)cc1)C=C(c1ccccc1)N2)c1ccc(Cl)cc1` (stereo not given) gave Pf Dd2 inh 10µM*.
O=C([C@@H]1C[C@H](Oc2cccnc2)CN1C(=O)CCc1ccccc1)N1CCOCC1 was read as Pf Dd2 inh -6%.
For O=C(NCc1ccncc1)c1nc(-c2cccnc2)c2cnccn12 the results were Pf Dd2 inh -1%.
Screening COC(=O)c1ccccc1NC(=O)CSc1nc(-c2ccccc2)cc(C(F)(F)F)n1 returned Pf Dd2 inh 2.8µM*.
`CC(C)COc1cc(=O)n2c(c1C(=O)NCC1CC1)CCCCC2` gave Pf Dd2 inh 35%.
Screening CCCn1cc(CN2CCc3nc(NC)nc(C(=O)N4CCCC4)c3C2)c(C)n1 returned Pf Dd2 inh -4%.
Screening CC(C)OCCCNC(=O)C1Cn2cccc2C(=O)N1Cc1cccnc1 (stereo not given) returned Pf Dd2 inh -13%.
O=C(C1CCC1)N1CCC2(CCN(Cc3ccccc3F)CC2)C(CO)C1 (stereo not given) was read as Pf Dd2 inh -23%.
Screening CCN1CCCC2(Cc3ccccc3CN(C(=O)C(C)C)C2)C1 (stereo not given) returned Pf Dd2 inh 11µM*.
Screening COc1cccc(CC(=O)N2CCC(c3n[nH]c(=O)n3-c3ccccc3)CC2)c1 returned Pf Dd2 inh 1%.
Screening CC(C)CN1C(=O)c2ccccc2C(C(=O)NC(C)C)C12CCCCC2 (stereo not given) returned Pf Dd2 inh 2%.
`CCOc1ccc(C(=O)c2cn(CC(=O)Nc3cc(OC)ccc3OC)c3cc(OC)c(OC)cc3c2=O)cc1` gave Pf Dd2 inh inactive.
`CCn1ccc(C(=O)N2CC(C(=O)NCCc3ccncc3)C3(CCOCC3)C2)n1` (stereo not given) gave Pf Dd2 inh 10%.
For Cn1ccnc1-c1ccc(N2CCC(C(O)Cc3ccccc3)CC2)nn1 (stereo not given) the results were Pf Dd2 inh -19%.
`Cn1c([C@H]2CCN(Cc3cccc(C#N)c3)C2)nc2ccccc21` gave Pf Dd2 inh 10µM*.
Screening O=C(Nc1ccc([C@@H](O)[C@H]2COCC(=O)N2Cc2ccc(C(F)(F)F)cc2)cc1)c1ccco1 returned Pf Dd2 inh -9%.
CCC1c2nccn2CCCN1C(=O)c1cnc(C)cn1 (stereo not given) was read as Pf Dd2 inh 22%.
`O=C(NC1CC1)c1ccc2nnc(-c3ccc(Cl)cc3)n2c1` gave Pf Dd2 inh 7%.
CNC(=O)[C@@H]1C[C@@H](n2cc(C(C)(C)NC(=O)c3cccc(Cl)c3)nn2)CN1 was read as Pf Dd2 inh 1%.
CN1CC[C@H]2CN(C(=O)C3(Cn4ccnc4)CC3)C[C@@]2(C(=O)O)C1 was read as Pf Dd2 inh -8%.
Screening Cc1ccnc(C(NC(=O)CCc2cc3n(n2)CCCNC3)C2CC2)c1 (stereo not given) returned Pf Dd2 inh -5%.
For COc1ccc(O[C@H]2COCCN(C(=O)N3CCOCC3)C2)cc1 the results were Pf Dd2 inh -8%[44.1 µM].
COc1ccc(Nc2cc(C(=O)NC3CCC(C)CC3)c3ccccc3n2)cc1OC (stereo not given) was read as Pf Dd2 inh 18%.
`O=C(OCc1ccccc1)N1CCC2(CC1)C(=NC1CCCC1)NC(=O)N2c1cc(F)cc(F)c1` gave Pf Dd2 inh inactive.
Screening Cn1cccc1CN1CCC2(CC1)COc1ccccc1C(=O)N2 returned Pf Dd2 inh 5.6µM*.
`CCc1nc2c(c(-c3ccc(Cl)cc3)n1)CCN(C(=O)c1ccccc1OC)CC2` gave Pf Dd2 inh inactive.
Screening COc1cc(CNc2ccc3[nH]c(=O)[nH]c3c2)cc(Cl)c1OCc1ccc(F)cc1 returned Pf Dd2 inh -26%.
Screening COCC1(CNCc2ccc(OC)cc2)C[C@@H](O)[C@@H](O)C1 (stereo not given in full) returned Pf Dd2 inh -15%[44.1 µM].
For COc1ccc(-c2[nH]ncc2CN2CCCCCNC(=O)[C@@H]3CCC[C@@H]32)cc1 the results were Pf Dd2 inh inactive.
